AmpC inh no detg = qHTS Inhibitors of AmpC Beta-Lactamase (assay without detergent) | Potency, µM (titrated, usually from 57.1 µM), hits mostly inhibitors | AmpC nitrocefin hydrolysis, absorbance 480 nm, 0.0001% Triton | P00811 | 330,000 compounds, 0.52% hits; note: nearly all actives have a fitted effect of over 20% in size
Target sequence (P00811 whole entry, looked up): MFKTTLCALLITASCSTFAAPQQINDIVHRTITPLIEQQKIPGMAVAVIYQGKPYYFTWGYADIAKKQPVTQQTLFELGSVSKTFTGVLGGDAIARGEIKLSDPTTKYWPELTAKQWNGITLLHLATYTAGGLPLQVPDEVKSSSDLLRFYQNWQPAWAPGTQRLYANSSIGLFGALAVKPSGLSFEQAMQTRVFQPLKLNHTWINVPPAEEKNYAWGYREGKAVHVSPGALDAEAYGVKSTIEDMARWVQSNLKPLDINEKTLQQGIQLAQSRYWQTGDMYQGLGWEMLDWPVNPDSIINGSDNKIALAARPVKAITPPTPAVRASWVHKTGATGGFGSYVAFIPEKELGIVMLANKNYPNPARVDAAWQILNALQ
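AmpC (5.3 nM in the dispensed reagent) in 20 mM phosphate pH 7.0 with 0.01% (detergent screen) or 0.0001% Triton X-100 was preincubated with compounds for 15 min at room temperature. Nitrocefin was then added from an 800 uM solution, and hydrolysis was followed at 480 nm.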
AmpC inh detg = qHTS Inhibitors of AmpC Beta-Lactamase (assay with detergent). P00811. AmpC hydrolysis of nitrocefin, absorbance 480 nm, 0.01% Triton. Potency, µM (top dose mostly 114 µM), usual class: inhibitors. 370,000 compounds, 0.041% hits. AID 485294, 2010; note: nearly all actives have a fitted effect of over 25% in size
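AmpC (5.3 nM in the dispensed reagent) in 20 mM phosphate pH 7.0 with 0.01% (detergent screen) or 0.0001% Triton X-100 was preincubated with compounds for 15 min at room temperature. Nitrocefin was then added from an 800 uM solution, and hydrolysis was followed at 480 nm.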
SARS PLpro yeast = qHTS of Yeast-based Assay for SARS-CoV PLP | 330,000 compounds, 0.19% hits | Potency, µM (doses to about 32.9 µM), usual class: activators | S. cerevisiae expressing SARS-CoV PLpro, growth rescue; calls by dose curve; note: nearly all actives have a fitted effect of over 55% in size
Cycloheximide cs = Cycloheximide Counterscreen for Small Molecule Inhibitors of Shiga Toxin; max response, %; cell reporter, cycloheximide protein synthesis inhibition counterscreen; 300,000 compounds, 12% hits; in the data active = max response mostly above about 13%, no sharp cut-off; inactive = mostly below about 14%; note: read at 38.3 µM for the half of the compounds with a filed dose
AMA1 RON2 block = qHTS for Inhibitors of AMA1-RON; Towards Development of Antimalarial Drug Lead: Primary Screen | 360,000 compounds, 0.2% hits | AlphaScreen AMA1-biotinylated RON2 peptide binding | Potency, µM (titrated, usually from 58.2 µM), usual class: inhibitors; note: nearly all actives have a fitted effect of over 45% in size
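AMA1 (3D7) with his tag at 25 nM final met compounds first, then biotinylated RON2 peptide at 25 nM; detection used donor plus acceptor beads, 10 µg/mL apiece, read by AlphaScreen after 30 min at room temperature.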
Shiga inhibitor = A qHTS for Small Molecule Inhibitors of Shiga Toxin; Vero cells, Shiga toxin protein synthesis inhibition reporter; inhibition, % at 38.7 µM; 290,000 compounds, 9.2% hits; AID 2315, 2010; in the data active = inhibition mostly above about 28%, no sharp cut-off; inactive = mostly below about 43%
A number is an active result; . = inactive; ? = inconclusive; / = not tested or not shown; + = active, no number; [ ] = dose if it differs, or a comment. This excerpt belongs to a sample that is enriched for hits. Unless noted, calls come from the whole dose curve; as a rule, active = well fitted curve in the direction sought with a large enough effect; inconclusive = small, poorly fitted or top-dose-only effect, or another doubt; inactive = no such curve, though single readings can be large; an effect the other way counts as inactive or inconclusive.

SMILES	AmpC inh no detg	AmpC inh detg	SARS PLpro yeast	Cycloheximide cs	AMA1 RON2 block	Shiga inhibitor
Brc1ccc(/C=N/Nc2ccc3ccccc3n2)cc1	.	.	.	55	.	120
N#Cc1nc(-c2ccccc2F)oc1NCCN1CCOCC1	.	.	.	.	.	.
Cc1nnc(SCc2cccc(CSc3nnc(C)s3)c2)s1	.	.	.	.	.	.
CCCNc1ncnc2[nH]ncc12	/	/	/	/	.	/
COc1cc(NC(=O)c2cccc(C)c2)ccc1NC(=O)c1cc2ccccc2o1	.	.	.	13	.	.
COc1ccc(/C=C/C(=O)OCCC(C)C)cc1	/	/	/	33.7	/	104.9
Cc1cc(N2C(=O)Cc3ccccc3C2=O)ccc1C(C)C	.	.	.	19	.	.
O=C(/C=C/c1cc2ccccc2o1)c1ccccc1O	.	.	.	41	?	78
NC(=O)c1ccsc1NC(=O)COC(=O)COc1ccccc1F	.	.	.	.	.	.
O=C(CSc1nnc(CNC(=O)c2ccc(F)cc2)o1)NCc1ccccc1Cl	.	.	.	.	.	.
COc1ccc(OCCOc2cccc(C=C3C(=O)NC(=O)NC3=O)c2)cc1	.	.	.	33	/	33
COc1cccc(N2CCN(S(=O)(=O)c3ccc4ccccc4c3)CC2)c1	.	.	.	/	.	/
COC(=O)c1ccc(CSCC(=O)Nc2ccccc2)cc1	.	.	.	.	.	.
CCOC(=O)c1c(NC(=O)CSc2ccccc2C(=O)O)sc(C)c1C	.	.	.	.	.	.
Cc1ccc2oc(C(=O)Nc3nonc3C)c(C)c2c1	.	.	.	28.3	.	66.5
Cc1nc2ccccc2c(=O)n1/N=C/c1cn[nH]c1-c1ccccc1	.	.	.	.	.	.
COc1cccc(OCCOc2ccc(/C=C3/SC(=S)NC3=O)cc2)c1	.	.	.	.	.	.
Cc1cc(C(=O)NCc2cccs2)no1	.	?	.	.	.	.
CCOC(=O)CNC(=O)CSc1nnc(NC(=O)c2ccc3c(c2)OCO3)s1	.	.	.	12	.	22
Cc1ccc(C)c(NC(=O)COC(=O)CCCN=C2NS(=O)(=O)c3ccccc32)c1	.	.	.	.	.[11.6 µM]	.
Cc1sc2nc3n(c(=O)c2c1C)CCCCC3	.	.	.	.	.	.
O=C(COC(=O)c1c2ccccc2cc2ccccc12)NCC(F)(F)F	.	?	.	.	.	.
O=C(CNCc1cccs1)Nc1ccc(N2CCCCCC2)cc1	.	.	.	27	35µM	60
O=C(CNC(=O)c1cccs1)NC1=NCCS1	?	.	.	42	.	21
Nc1nc(N2CCOCC2)nc(N(c2ccccc2)c2ccccc2)n1	.	?	.	.	.	.
SMILES	AmpC inh no detg	AmpC inh detg	SARS PLpro yeast	Cycloheximide cs	AMA1 RON2 block	Shiga inhibitor
COc1cccc(C(=O)Nc2cccc(OCC(=O)c3ccccc3)c2)c1	.	.	.	21	.	.
c1ccc(-n2ncc3c(N4CCC5(CC4)OCCO5)ncnc32)cc1	.	.	.	.	.	.
COc1ccc(N(CC(=O)Nc2ccc3c(c2)OCCO3)S(=O)(=O)c2cccnc2)cc1	39.8µM	.	.	20.1	.	.
COc1ccc(C2C(C(=O)c3ccco3)=C(O)C(=O)N2CCCn2ccnc2)c(OC)c1 (centres undefined)	.	.	.	32	.	.
C=CCSc1nc2c(cc1C#N)CCC2	.	.	.	16	.	.
Cc1cc(C)c(NC(=O)Nc2ccc3c(c2)OCO3)c(C)c1	.	?	.	37.2	.	82.4
COc1ccc(NC(=O)N(Cc2cc3cc(C)ccc3[nH]c2=O)CC2CCCO2)cc1 (centres undefined)	.	.	.	.	.	.
CN1CCN(C(=O)C(=O)Nc2c3c(nn2-c2ccc(F)cc2)CSC3)CC1	/	.	/	/	/	/
COC(=O)c1cc2c(=O)c3ccccc3oc2nc1C	.	.	.	24	.	49
C/C(=N\Nc1ccc2nncn2n1)c1ccc(Cl)s1	.	.	.	.	.	.
CCOC(=O)C1(Cc2cccc(Cl)c2)CCCN(C(=O)c2cc(C(C)C)nn2C)C1 (centres undefined)	.	.	.	32	.	.
COc1ccc(/C(C)=N/NC(=O)c2cc(-c3cccnc3)nc3ccccc23)cc1	.	?	.	.	.	.
CNc1ccc(/C=C2\COc3ccccc3C2=O)cc1[N+](=O)[O-]	.	.	.	.	.	.
Cc1cc2c3c(c1)C1(C(=O)N3C(C)(C)CC2C)C(C#N)=C(N)Oc2cc(O)ccc21 (centres undefined)	.	.	.	.	.	.
C/C(=C\C(=O)c1ccccc1)Nc1ccc(O)cc1	.	.	.	89	?	174
CC(=O)N1CCc2cc(S(=O)(=O)CCC(=O)N3CCN(c4ccccn4)CC3)ccc21	.	.	.	.	.	.
Cc1cccc(CSc2nc(-c3cccs3)ccc2C#N)c1	/	.	/	/	/	/
CCOC(=O)[C@H]1[C@H]2COc3ccc(Cl)cc3[C@H]2N2C(=O)CNC(=O)[C@@]12C	.	/	.	/	.	/
COc1cc2ccc(CC(=O)O)cc2cc1OC	/	/	/	/	.	/
Cc1cccnc1NC(=S)Nc1ccc(Cl)c(Cl)c1	.	.	.	32.3	.	102.8
O=C(Nc1ccc(F)cc1)c1ccccc1F	/	.	/	42	.	114
CC(C)CC(=O)N=Nc1c(O)[nH]c2ccccc12	.	.	.	26	.	106
O=C1OC(Cc2ccccn2)C(=O)C1=C1SCCS1 (centres undefined)	.	.	.	29	.	+
Cc1ccc(C(=O)Nc2nnc(-c3ccncc3)o2)cc1	.	.	.	9.8	.	.
CN(C)c1ccc(NC(=O)c2ccc3nc[nH]c3c2)cc1	.	.	.	51	.	138
SMILES	AmpC inh no detg	AmpC inh detg	SARS PLpro yeast	Cycloheximide cs	AMA1 RON2 block	Shiga inhibitor
S=c1[nH]nc(-c2ccncc2)n1/N=C/C(Cl)=C\c1ccccc1	.	.	.	24	.	61
CCSc1nc(C)c(C(C)=O)cc1C#N	.	.	.	.	.	.
O=C(CSc1nc2ccccc2c2c1CCCC2)N1CCOCC1	.	.	.	.	.	.
Cc1nc(-c2ccc(Cl)cc2)sc1C1(C)CC(c2ccccc2Br)=NO1 (centres undefined)	/	/	/	/	.	/
CCCCN1C(=O)C(=O)N(CC(=O)N2N=C3/C(=C/c4ccco4)CCCC3C2c2ccco2)C1=O (centres undefined)	.	.	.	20.4	.	49.4
O=C(NCc1ccco1)c1cc2c(s1)CCCCC2	.	.	.	57.1	.	114.6
O=C(COc1ccccc1)N(Cc1cc2ccccc2[nH]c1=O)CC1CCCO1 (centres undefined)	.	.	.	24.7	.	.
CCn1c2ccccc2c2nc3ccccc3nc21	.	.	.	.	.	.
